Experimental data from PubChem BioAssay (EPA / NIEHS).
Calls of active or inactive are those of the source. Rule for the calls: active = hit-call score of the fitted dose curve at least 0.9, where 1 is the maximum; inactive = score below 0.9.

Assay: ATG_MRE_CIS: Attagene CIS-FACTORIAL HepG2 Assay for human Metal Responsive Element (MRE) (AID 2282954)
Details: HepG2 MRE cis-reporter transcription, Attagene multiplex; actives raise or lower the signal
Procedure, shortened: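 RT-PCR/capillary electrophoresis readout of reporter mRNA, 24 h post-dosing, in HepG2 cells transfected with multiplexed cis-regulated reporter constructs. Gain or loss of signal fitted bidirectionally against DMSO baseline.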
In the case of `CCOP(=O)(SC(C)CC)N1CCSC1=O` (stereo unspecified), the outcome is reported as “inactive”.
For `CCCCOC(=O)[C@@H](C)Oc1ccc(Oc2ccc(C#N)cc2F)cc1`, the outcome was “inactive”.
With `CC(=NC#N)N(C)Cc1ccc(Cl)nc1` the outcome was “inactive”.
For `CCc1cccc(C)c1N(C(=O)CCl)C(C)COC` (stereo unspecified), the outcome was “inactive”.
In the case of `COc1cc(OC)nc(Sc2cccc(Cl)c2C(=O)O)n1`, the outcome is reported as “inactive”.
In the case of `CON=C(C(=O)OC)c1ccccc1CON=C(C)c1cccc(C(F)(F)F)c1`, the AC50 is reported as 68.9 µM (active).
With `CC1=NNC(=O)N(/N=C/c2cccnc2)C1` the outcome was “inactive”.
For `S=C1NCCN1`, the outcome was “inactive”.
In the case of `CC(C)=CC1C(C(=O)OCN2C(=O)C3=C(CCCC3)C2=O)C1(C)C` (stereo unspecified), the AC50 is reported as 64.6 µM (active).
With `CC(C1CC1)C(O)(Cn1cncn1)c1ccc(Cl)cc1` (stereo unspecified) the outcome was “inactive”.
In the case of `C#CC(C)(C)NC(=O)c1cc(Cl)cc(Cl)c1`, the AC50 is reported as 50 µM (active).
In the case of `CCC(=O)Nc1ccc(Cl)c(Cl)c1`, the outcome is reported as “inactive”.
With `O=C(O)c1cc(Oc2ccc(C(F)(F)F)cc2Cl)ccc1[N+](=O)[O-]` the outcome was “inactive”.
For `CCOP(=S)(OCC)SCCSCC`, the outcome was “inactive”.
For `CCc1cnc(C2=NC(C)(C(C)C)C(=O)N2)c(C(=O)O)c1` (stereo unspecified), the outcome was “inactive”.
For `CCOP(=S)(Oc1cnc(C(C)(C)C)nc1)OC(C)C` (stereo unspecified), the AC50 was 65.3 µM (active).
With `CCOP(=S)(OCC)OC(Cl)C(Cl)(Cl)Cl` (stereo unspecified) the AC50 was 32.9 µM (active).
For `CN(C)C(=O)Nc1cccc(C(F)(F)F)c1`, the outcome was “inactive”.
With `CNC(=O)ON=C(C)SC` the outcome was “inactive”.
For `CCCOc1nn(C(=O)NS(=O)(=O)c2ccccc2C(=O)OC)c(=O)n1C`, the outcome was “inactive”.
For `CCOC(=O)COc1cc(-c2nn(C)c(OC(F)F)c2Cl)c(F)cc1Cl`, the outcome was “inactive”.
